Results published in the supplement of paper PMC13380429.
Values without a mark were called inactive.

The compounds below were run on Vero E6 infected with SARS-CoV-2 (assay: inhibition of SARS-CoV-2 cytopathic effect; higher = more antiviral protection, active = above 15). Conditions: 100 nM; 48 h.

Compound | inhibition of SARS-CoV-2 cytopathic effect [%]
CCOC(=O)C(=O)Nc1cccc(OC)c1C(N)=O | 6.88
Cc1cc(OI)c(C(C)C)cc1-c1cc(C(C)C)c(OI)cc1C [thymol-iodide] | -0.16
Nc1n[nH]c2nc3ccccc3nc12 [CDK1-5-inhibitor] | 0.84
CC(C)(C)c1cc(NC(=O)Nc2ccc(-c3cn4c(n3)sc3cc(OCCN5CCOCC5)ccc34)cc2)no1 [quizartinib] | 0.83
COc1cc(NS(=O)(=O)c2ccc(N)cc2)nc(OC)n1 [sulphadimethoxine] | 2.74
NC(=O)c1ncn([C@@H]2O[C@H](CO)[C@@H](O)[C@H]2O)n1 [ribavirin] | -6.04
Cc1nc(Nc2ccc(F)cc2)nc(N2CCc3ccccc3C2C)c1C (stereo not given) [revaprazan] | 2.31
CN1CCCC(n2nc(Cc3ccc(Cl)cc3)c3ccccc3c2=O)CC1 (stereo not given) [azelastine] | -3.43
O=C1N=C2SCCN2C(=O)C1Cc1ccc(Cl)cc1 (stereo not given) [nuclomedone] | 0.26
CO[C@@]12[C@H](COC(N)=O)C3=C(C(=O)C(C)=C(N)C3=O)N1C[C@@H]1N[C@@H]12 [mitomycin-C] | -0.38
